# Data as given in PubChem BioAssay.
# A number with no mark means an inactive call. The list shows a part of the results. The source made the active and inactive calls. Unless noted, no stated cut-off is given here; in the data, active means inhibition above about 25%; inactive means the rest.
# How the values were obtained:
# [1] = target: Nuclear receptor coactivator 1 (Homo sapiens) (UniProt Q15788); assay: NCOA1 GAL4-fusion reporter inhibition – cell-based, luminescence, quadruplicate, confirmation (AID 588820;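 active means mean inhibition above 46.68%, the untreated control wells mean plus 3 SD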;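 further: 0% = DMSO wells and 100% = gossypol 36 µM treated wells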); conditions: HEK293 GAL4-SRC1 luciferase reporter, at 3.6 µM, stronger effect = higher value
# [2] = repression of VP16-driven luciferase reporter – cell-based, luminescence, high throughput, counter-screen for SRC1 inhibitor project (AID 588824); conditions: cell-based VP16 transactivation luciferase luminescence; at 3.6 µM; stronger effect = higher value
# [3] = StAR promoter reporter inhibitors, counter-screen for LRH-1 inverse agonist project, cell-based, luminescence, high throughput (AID 651611; in the data active means inhibition above about 28%); conditions: StAR promoter luciferase reporter counterscreen, at 3.6 µM, stronger effect = higher value
# [4] = target: Nuclear receptor subfamily 5 group A member 2 (Homo sapiens) (UniProt O00482); assay: NR5A2 activity suppression in reporter cells – cell-based, luminescence, confirmation (AID 651613; in the data active means inhibition above about 42%;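 further: HEK293T cells co-transfected with LRH-1 and StAR promoter luciferase reporter; 0% = vehicle wells and 100% = parental cells lacking receptor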); conditions: cell-based LRH-1 luciferase reporter, inverse agonism; at 3.6 µM; stronger effect = higher value
# [5] = target: Steroidogenic factor 1 (Homo sapiens) (UniProt Q13285); assay: inverse agonism at SF1 nuclear receptor – cell-based, luminescence, high throughput, counter-screen for LRH-1 inverse agonist project (AID 651614; in the data active means inhibition above about 44%;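 further: cells cotransfected with StAR promoter reporter and SF1 expression vector; 0% = vehicle on cells with receptor and 100% = vehicle on cells lacking receptor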); conditions: cell-based SF1 luciferase reporter, at 3.6 µM, stronger effect = higher value
# [6] = compounds suppressing VP16-driven luciferase signal – cell-based, luminescence, high throughput, counter-screen for LRH-1 inverse agonist project (AID 651615; in the data active means inhibition above about 33%); conditions: Gal4-VP16 luciferase reporter cells, at 3.6 µM, stronger effect = higher value
# [7] = target: Photoreceptor-specific nuclear receptor (Homo sapiens) (UniProt Q9Y5X4); assay: retest of NR2E3-NCOR disrupting agonists – cell-based, luminescence, CHO-S two-hybrid, confirmation (AID 624378;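 active means average inhibition above a cutoff equal to the mean inhibition of all tested compounds plus one SD, cut at about 70% in these data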;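 further: 0% = DMSO in NR2E3 cells and 100% = DMSO in cells lacking NR2E3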); conditions: CHO-S mammalian two-hybrid NR2E3-NCOR, luciferase luminescence; at 3.98 µM; stronger effect = higher value
# [8] = nonselective effects on VP16 transactivation – cell-based, luminescence, CHO-S, high throughput, counter-screen for NR2E3 agonist project, confirmation (AID 624379;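 active means mean inhibition above a cutoff equal to the average over all tested compounds plus one standard deviation, cut at about 70% in these data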;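 further: 0% = DMSO with VP16-transfected cells and 100% = DMSO with cells lacking VP16; higher means less reporter light so more repression of VP16 activity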); conditions: CHO-S GAL4-VP16 luciferase reporter, at 3.98 µM, stronger effect = higher value
# [9] = VP16-driven transactivation reporter suppression – cell-based, luminescence, HEK293, counter-screen for COUP-TFII antagonist project (AID 687007; in the data active means inhibition above about 13%); conditions: HEK293 Gal4-VP16 luciferase reporter, at 8.5 µM, stronger effect = higher value
# [10] = target: COUP transcription factor 2 (Homo sapiens) (UniProt P24468); assay: retest of COUP-TFII reporter suppressors – cell-based, luciferase reporter, HEK293, triplicate, confirmation (AID 687008;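 active means mean inhibition over three repeats above a set limit taken from the earlier primary screen, cut at about 38% in these data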;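 further: 100% = cells given the luciferase reporter alone without the COUP-TF2 vector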); conditions: HEK293 NGFI-A luciferase reporter, luminescence; at 8.5 µM; stronger effect = higher value
# Chain of COUP transcription factor 2 (Homo sapiens) (P24468 whole entry, looked up): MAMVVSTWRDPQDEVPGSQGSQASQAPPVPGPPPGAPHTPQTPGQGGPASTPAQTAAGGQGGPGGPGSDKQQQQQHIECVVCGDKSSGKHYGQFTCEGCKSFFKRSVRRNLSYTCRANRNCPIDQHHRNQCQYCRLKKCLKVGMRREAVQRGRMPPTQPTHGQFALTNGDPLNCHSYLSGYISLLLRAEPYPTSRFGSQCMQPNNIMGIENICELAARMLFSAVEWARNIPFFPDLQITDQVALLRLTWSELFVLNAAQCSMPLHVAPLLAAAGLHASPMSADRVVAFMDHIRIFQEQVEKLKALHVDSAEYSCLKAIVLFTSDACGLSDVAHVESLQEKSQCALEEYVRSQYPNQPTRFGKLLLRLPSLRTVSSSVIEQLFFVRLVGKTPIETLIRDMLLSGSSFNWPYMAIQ
# Chain of Nuclear receptor subfamily 5 group A member 2 (Homo sapiens) (O00482 whole entry, looked up): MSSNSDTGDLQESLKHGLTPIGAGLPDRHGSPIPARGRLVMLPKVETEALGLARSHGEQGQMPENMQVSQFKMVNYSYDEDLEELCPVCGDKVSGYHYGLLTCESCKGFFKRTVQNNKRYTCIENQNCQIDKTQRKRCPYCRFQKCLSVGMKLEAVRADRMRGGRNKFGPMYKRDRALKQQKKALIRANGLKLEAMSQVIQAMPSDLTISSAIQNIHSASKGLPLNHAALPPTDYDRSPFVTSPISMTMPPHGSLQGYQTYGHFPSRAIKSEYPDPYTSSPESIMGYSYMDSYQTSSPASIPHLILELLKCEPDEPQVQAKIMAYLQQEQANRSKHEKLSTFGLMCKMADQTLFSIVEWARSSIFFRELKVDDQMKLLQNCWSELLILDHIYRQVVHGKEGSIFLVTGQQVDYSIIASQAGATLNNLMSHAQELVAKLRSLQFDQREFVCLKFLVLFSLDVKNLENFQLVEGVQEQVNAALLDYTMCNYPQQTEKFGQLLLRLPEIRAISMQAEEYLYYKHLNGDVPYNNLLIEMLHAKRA
# Chain of Steroidogenic factor 1 (Homo sapiens) (Q13285 whole entry, looked up, the tested form may be a part): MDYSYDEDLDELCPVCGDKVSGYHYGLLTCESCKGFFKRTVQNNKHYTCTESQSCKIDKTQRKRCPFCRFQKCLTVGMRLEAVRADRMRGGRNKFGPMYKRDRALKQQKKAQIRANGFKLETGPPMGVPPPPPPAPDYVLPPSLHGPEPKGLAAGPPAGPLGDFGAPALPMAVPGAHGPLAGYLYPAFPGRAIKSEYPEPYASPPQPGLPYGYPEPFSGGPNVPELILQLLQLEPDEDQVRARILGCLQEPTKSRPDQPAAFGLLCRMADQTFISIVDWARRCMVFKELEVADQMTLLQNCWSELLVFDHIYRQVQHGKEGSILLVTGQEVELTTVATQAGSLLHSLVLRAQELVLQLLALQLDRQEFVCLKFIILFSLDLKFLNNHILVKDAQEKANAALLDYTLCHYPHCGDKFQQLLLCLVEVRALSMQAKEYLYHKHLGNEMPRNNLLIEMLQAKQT
# Chain of Nuclear receptor coactivator 1 (Homo sapiens) (Q15788 whole entry, looked up, the tested form may be a part): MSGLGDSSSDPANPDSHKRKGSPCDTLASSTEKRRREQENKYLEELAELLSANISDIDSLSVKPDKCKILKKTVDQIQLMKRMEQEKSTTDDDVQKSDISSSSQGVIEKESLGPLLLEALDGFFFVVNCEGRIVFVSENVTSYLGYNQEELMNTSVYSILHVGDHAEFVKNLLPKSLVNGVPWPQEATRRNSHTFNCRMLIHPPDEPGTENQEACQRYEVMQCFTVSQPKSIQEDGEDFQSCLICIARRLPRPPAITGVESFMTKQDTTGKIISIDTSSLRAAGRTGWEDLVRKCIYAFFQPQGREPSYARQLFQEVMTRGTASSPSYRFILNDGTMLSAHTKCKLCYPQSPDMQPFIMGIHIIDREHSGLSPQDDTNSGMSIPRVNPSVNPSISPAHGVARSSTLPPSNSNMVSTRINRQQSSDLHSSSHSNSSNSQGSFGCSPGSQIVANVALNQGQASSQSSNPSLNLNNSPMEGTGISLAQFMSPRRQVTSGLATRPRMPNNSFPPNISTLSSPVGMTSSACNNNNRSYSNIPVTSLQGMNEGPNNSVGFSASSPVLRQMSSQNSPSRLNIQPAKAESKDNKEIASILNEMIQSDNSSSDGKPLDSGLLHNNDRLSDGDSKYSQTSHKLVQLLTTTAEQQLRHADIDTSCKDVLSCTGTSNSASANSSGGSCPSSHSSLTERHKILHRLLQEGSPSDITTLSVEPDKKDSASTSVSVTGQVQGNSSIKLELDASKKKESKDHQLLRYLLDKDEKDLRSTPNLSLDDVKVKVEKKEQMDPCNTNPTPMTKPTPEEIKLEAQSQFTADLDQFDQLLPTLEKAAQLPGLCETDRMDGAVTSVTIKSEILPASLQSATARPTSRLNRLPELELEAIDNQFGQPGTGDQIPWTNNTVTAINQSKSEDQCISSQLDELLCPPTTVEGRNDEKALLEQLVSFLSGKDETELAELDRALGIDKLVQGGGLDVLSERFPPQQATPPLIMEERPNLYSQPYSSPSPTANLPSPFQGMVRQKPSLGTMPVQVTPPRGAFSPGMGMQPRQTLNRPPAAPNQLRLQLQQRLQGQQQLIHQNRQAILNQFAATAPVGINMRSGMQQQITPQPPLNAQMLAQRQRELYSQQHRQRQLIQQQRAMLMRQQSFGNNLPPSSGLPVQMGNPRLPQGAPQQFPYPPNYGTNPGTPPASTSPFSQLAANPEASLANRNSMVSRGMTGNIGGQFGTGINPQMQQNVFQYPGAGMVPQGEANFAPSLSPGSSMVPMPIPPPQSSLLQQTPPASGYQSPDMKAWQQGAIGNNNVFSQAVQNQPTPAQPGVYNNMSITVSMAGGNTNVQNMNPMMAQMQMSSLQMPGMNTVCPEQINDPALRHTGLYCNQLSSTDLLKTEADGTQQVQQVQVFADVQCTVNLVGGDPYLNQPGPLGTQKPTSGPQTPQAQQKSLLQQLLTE
# Chain of Photoreceptor-specific nuclear receptor (Homo sapiens) (Q9Y5X4 whole entry, looked up): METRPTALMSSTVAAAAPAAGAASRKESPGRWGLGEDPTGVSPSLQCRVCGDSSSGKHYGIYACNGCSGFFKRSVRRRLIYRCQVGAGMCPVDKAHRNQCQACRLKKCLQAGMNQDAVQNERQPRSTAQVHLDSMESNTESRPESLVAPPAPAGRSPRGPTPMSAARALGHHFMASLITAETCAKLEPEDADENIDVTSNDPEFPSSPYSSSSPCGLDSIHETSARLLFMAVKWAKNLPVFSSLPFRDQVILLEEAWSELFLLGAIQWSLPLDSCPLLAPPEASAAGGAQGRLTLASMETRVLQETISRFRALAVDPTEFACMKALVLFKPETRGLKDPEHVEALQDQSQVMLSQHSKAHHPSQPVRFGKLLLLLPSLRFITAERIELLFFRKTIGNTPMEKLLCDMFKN
smiles,measurement,setting,value
Cc1c(C(=O)NN)nn(-c2ccc(Cl)cc2)c(=O)c1C#N,inhibition,[1],-10.1%
same,inhibition,[2],5.25%
Cc1ccc(C(=O)NC2CCCc3c2cnn3-c2ccc(F)cc2F)cn1 (stereo not drawn),inhibition,[1],-17.5%
same,inhibition,[2],27.2% (active)
CCOC(=O)c1c(CN(CC)CC)n(C)c2cc(Br)c(O)cc12,inhibition,[1],6.72%
same,inhibition,[2],2.67%
COc1ccc(C(=O)NNC(=O)C(=O)N2CCCCC2)cc1OC,inhibition,[1],-5.24%
same,inhibition,[2],-0.82%
O=C1N=C(N2CCCC2)S/C1=C\C=C\c1ccccc1,inhibition,[1],-93.8%
same,inhibition,[2],-50.3%
C[C@H]1Cn2cnc(C(=O)Nc3cccc(Cl)c3)c2C(=O)N1,inhibition,[1],61.2% (active)
same,inhibition,[2],34% (active)
CN(C)CCNc1ccc(CO)c2sc3ccc(O)cc3c(=O)c12,inhibition,[1],44.8%
same,inhibition,[2],39.1% (active)
same,inhibition,[3],77% (active)
same,inhibition,[4],89.5% (active)
same,inhibition,[5],75.7% (active)
same,inhibition,[6],61.2% (active)
C#Cc1ccc(NC(=O)C2(C)CCN2C(=O)Cc2ccc(-c3ccccc3)cc2)cc1 (stereo not drawn),inhibition,[1],12.8%
same,inhibition,[2],36.2% (active)
same,inhibition,[7],50.6%
same,inhibition,[8],52.9%
same,inhibition,[9],6.08%
same,inhibition,[10],44.2% (active)
CCCCn1c2c(c(=N)c3c1CCC3)CCC2,inhibition,[1],4.17%
same,inhibition,[2],33.1% (active)
same,inhibition,[3],26.5%
same,inhibition,[4],80.5% (active)
same,inhibition,[5],61.9% (active)
same,inhibition,[6],61% (active)
O=C(Nc1ccc(Cl)c(Cl)c1)c1cccc(S(=O)(=O)NCc2cccnc2)c1,inhibition,[1],6.28%
same,inhibition,[2],25.9% (active)
CCN(CC)S(=O)(=O)c1cc(NC(=O)CNc2cccc(S(=O)(=O)N3CCCC3)c2)ccc1C,inhibition,[1],-4.32%
same,inhibition,[2],32.8% (active)
same,inhibition,[3],21.6%
same,inhibition,[4],61.7% (active)
same,inhibition,[5],54.9% (active)
same,inhibition,[6],49.1% (active)
